{
  "source": "PubChem BioAssay (NCATS)",
  "note": "The source made the active and inactive calls. The call rests on the fitted dose curve; in most records, active means well fitted curve in the direction sought with a large enough effect (not every such curve was filed as active); inconclusive means small, poorly fitted or top-dose-only effect, or effect the other way, or another doubt; inactive means no such curve, though single readings can be large or run the other way.",
  "data": [
    {"target": "Pyruvate kinase PKM (Homo sapiens) (UniProt P14618)", "sequence (P14618 whole entry, looked up)": "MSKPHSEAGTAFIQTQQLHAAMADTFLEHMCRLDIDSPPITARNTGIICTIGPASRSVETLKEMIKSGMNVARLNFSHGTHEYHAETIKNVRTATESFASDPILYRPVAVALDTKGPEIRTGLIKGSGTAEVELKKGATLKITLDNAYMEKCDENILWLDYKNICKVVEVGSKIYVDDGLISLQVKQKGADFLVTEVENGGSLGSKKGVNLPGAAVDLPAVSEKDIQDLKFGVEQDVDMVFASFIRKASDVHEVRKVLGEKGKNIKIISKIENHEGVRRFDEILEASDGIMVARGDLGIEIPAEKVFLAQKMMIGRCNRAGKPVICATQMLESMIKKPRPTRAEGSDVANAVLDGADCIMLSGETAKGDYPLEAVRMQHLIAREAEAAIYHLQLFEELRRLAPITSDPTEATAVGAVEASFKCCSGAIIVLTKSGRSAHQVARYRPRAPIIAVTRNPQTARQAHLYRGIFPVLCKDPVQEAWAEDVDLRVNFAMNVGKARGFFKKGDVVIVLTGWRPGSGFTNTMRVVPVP", "test": "qHTS Assay for Activators of Human Muscle Pyruvate Kinase (AID 954);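 further: 0% = uninhibited enzyme and -100% = no enzyme or full thiadiazolimine inhibition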", "details": "purified human muscle pyruvate kinase, luciferase-coupled luminescence, 1 h; series mostly up to 57.5 µM; activity change, negative = inhibition: at the top concentration", "method": "NIH Molecular Libraries Screening Centers Network [MLSCN]\nNIH Chemical Genomics Center [NCGC]\nWael M. Rabeh, Lyudmila Nedyalkova and Hee-Wan Park [Structural Genomics Consortium, 100 College St. Toronto, Ontario, Canada]\nHuman pyruvate kinase muscle 2 enzyme was supplied as a highly purified (>95% pure) preparation by the Structural Genomics Consortium in Toronto (Ontario, Canada) and was assayed for its ability to generate ATP from ADP using phosphoenolpyruvate (PEP) as a substrate. ATP generation was detected in a coupled reaction by luciferase-mediated luminescence, an ATP-dependent process. Pyruvate kinase substrates, PEP and ADP, were present in the assay at Km and approximately […]-fold below Km respectively. The enzyme was assayed at an intermediate level of activity to screen for inhibitors and activators.\nNCGC Assay Protocol Summary:\nThree uL of substrate mix (final concentration, 50 mM imidazole pH 7.2, 50 mM KCl, 7 mM MgCl2, 0.5 mM PEP, 0.1 mM ADP, 0.01% Tween 20, 0.05% BSA) was dispensed into 1536 well plates. 23 nL of compound were delivered by a pin tool and 1 uL of enzyme mix (final concentration, 0.1 nM pyruvate kinase, 50 mM imidazole pH 7.2, 0.05% BSA) was added. Plates were incubated at room temperature for 1 hour. Two uL of detection and kinase stop mix (PKLight, Cambrex) was added, the plates centrifuged, and luminescence read by a ViewLux (Perkin Elmer) at 5 second exposure/plate. Data were normalized to the uninhibited and AC100 inhibition (no enzyme or 110 uM N-methyl-2,3-diphenyl-1,2,4-thiadiazol-5-imine; CID: 682802; LOPAC-S-4063). To monitor activation, 0.3 nM pyruvate kinase was included in one control column.", "values": [
      {"molecule": "OCCN1CCN(CCCN2c3ccccc3C=Cc3ccccc32)CC1", "outcome": "inactive"},
      {"molecule": "CCCCNc1ccc(C(=O)OCCN(C)C)cc1", "activity change, negative = inhibition": "-16.4% (inactive)"},
      {"molecule": "COc1ccc(CN(CCN(C)C)c2ccccn2)cc1", "activity change, negative = inhibition": "5.69% (inactive)"},
      {"molecule": "CN1CCN(C2=Nc3ccccc3Oc3ccc(Cl)cc32)CC1", "activity change, negative = inhibition": "-3.46% (inactive)"},
      {"molecule": "O=C(CCCN1CCC(O)(c2cccc(C(F)(F)F)c2)CC1)c1ccc(F)cc1", "activity change, negative = inhibition": "-29% (inactive)"},
      {"molecule": "CCN(CC)CC(=O)Nc1c(C)cccc1C", "activity change, negative = inhibition": "6.98% (inactive)"},
      {"molecule": "CC1=NS(=O)(=O)c2cc(Cl)ccc2N1", "activity change, negative = inhibition": "-9.55% (inactive)"},
      {"molecule": "CC(C)NNC(=O)c1ccncc1", "activity change, negative = inhibition": "9.16% (inactive)"},
      {"molecule": "CC[N+](C)(C)c1cccc(O)c1", "activity change, negative = inhibition": "-0.796% (inactive)"},
      {"molecule": "CCN(CC)CCNC(=O)c1cc(S(C)(=O)=O)ccc1OC", "activity change, negative = inhibition": "-9.3% (inactive)"},
      {"molecule": "CCCC(C(=O)OCCN(CC)CC)(c1ccccc1)c1ccccc1", "activity change, negative = inhibition": "-1.47% (inactive)"},
      {"molecule": "O=C(CCNNC(=O)c1ccncc1)NCc1ccccc1", "activity change, negative = inhibition": "-19.3% (inactive)"},
      {"molecule": "CC(C)[N+](C)(CCOC(=O)C1c2ccccc2Oc2ccccc21)C(C)C", "activity change, negative = inhibition": "-21.9% (inactive)"},
      {"molecule": "CN=C(NC#N)NCCSCc1nc[nH]c1C", "activity change, negative = inhibition": "-23.7% (inactive)"},
      {"molecule": "C[C@H](CS)C(=O)N1CCC[C@H]1C(=O)O", "activity change, negative = inhibition": "-22.1% (inactive)"},
      {"molecule": "Cc1nc2ccccn2c(=O)c1CCN1CCC(C(=O)c2ccc(F)cc2)CC1", "activity change, negative = inhibition": "-18.5% (inactive)"},
      {"molecule": "CCc1cccc(N(C)C(N)=Nc2cccc3ccccc23)c1", "activity change, negative = inhibition": "-0.313% (inactive)"},
      {"molecule": "CCCCNC(=O)NS(=O)(=O)c1ccc(C)cc1", "activity change, negative = inhibition": "-5.63% (inactive)"},
      {"molecule": "CC(=O)Oc1cc(C(C)C)c(OCCN(C)C)cc1C", "activity change, negative = inhibition": "-28.5% (inactive)"},
      {"molecule": "CCN(CC)CCNC(=O)c1ccc(NC(C)=O)cc1", "activity change, negative = inhibition": "8.36% (inactive)"},
      {"molecule": "Cc1scc2c1N(C(=O)CN1CCN(C)CC1)c1ccccc1NC2=O", "activity change, negative = inhibition": "-10.2% (inactive)"},
      {"molecule": "CN(C(=O)CCCOc1ccc2[nH]c(=O)ccc2c1)C1CCCCC1", "activity change, negative = inhibition": "-24.2% (inactive)"},
      {"molecule": "CCn1cc(C(=O)O)c(=O)c2cc3c(cc21)OCO3", "activity change, negative = inhibition": "-13% (inactive)"},
      {"molecule": "Cc1nc2c([nH]1)c(=O)n(C)c(=O)n2Cc1ccco1", "activity change, negative = inhibition": "-22.6% (inactive)"},
      {"molecule": "CC1=C(C)C(=O)C(CCCCC#CCCCC#CCO)=C(C)C1=O", "activity change, negative = inhibition": "-13.6% (inactive)"},
      {"molecule": "O=C1NCN(c2ccccc2)C12CCN(CCCC(c1ccc(F)cc1)c1ccc(F)cc1)CC2", "activity change, negative = inhibition": "5.73% (inactive)"},
      {"molecule": "CN(C)CCN(Cc1cccs1)c1ccccn1", "activity change, negative = inhibition": "-29.4% (inactive)"},
      {"molecule": "C[N+](C)(C)CCCCCCCCCC[N+](C)(C)C", "activity change, negative = inhibition": "-5.01% (inactive)"},
      {"molecule": "CCN1CCc2nc(N)oc2CC1", "activity change, negative = inhibition": "-4.89% (inactive)"},
      {"molecule": "CN/C(=C\\[N+](=O)[O-])NCCSCc1ccc(CN(C)C)o1", "activity change, negative = inhibition": "-14.4% (inactive)"},
      {"molecule": "COC(=O)[C@H]1[C@H]2C[C@@H]3c4[nH]c5cc(OC)ccc5c4CCN3C[C@H]2C[C@@H](OC(=O)c2cc(OC)c(OC)c(OC)c2)[C@@H]1OC", "activity change, negative = inhibition": "10.7% (inactive)"},
      {"molecule": "COC(=O)[C@@H](N)Cc1ccc(O)c(O)c1", "activity change, negative = inhibition": "-12.8% (inactive)"},
      {"molecule": "O=C1CC2(CCCC2)CC(=O)N1CCCCN1CCN(c2ncccn2)CC1", "activity change, negative = inhibition": "-18.4% (inactive)"},
      {"molecule": "FC(F)(F)c1ccccc1-n1ccnc1", "activity change, negative = inhibition": "-8.62% (inactive)"},
      {"molecule": "COc1cc(C(=O)OCCCN2CCCN(CCCOC(=O)c3cc(OC)c(OC)c(OC)c3)CC2)cc(OC)c1OC", "activity change, negative = inhibition": "-18.8% (inactive)"},
      {"molecule": "c1cnc(N2CCN(Cc3ccc4c(c3)OCO4)CC2)nc1", "activity change, negative = inhibition": "-9.52% (inactive)"},
      {"molecule": "CCOC(=O)c1cnc2c(cnn2CC)c1NN=C(C)C", "activity change, negative = inhibition": "25.2% (inactive)"},
      {"molecule": "O=C(O)CN(CCN(CC(=O)O)CC(=O)O)CCN(CC(=O)O)CC(=O)O", "activity change, negative = inhibition": "-22.8% (inactive)"},
      {"molecule": "CCN(CC)CCOCCOC(=O)C1(c2ccccc2)CCCC1", "activity change, negative = inhibition": "-2.75% (inactive)"},
      {"molecule": "CCCOc1ccccc1-c1nc2n[nH]nc2c(=O)[nH]1", "activity change, negative = inhibition": "-22.9% (inactive)"}
    ]}
  ]
}
